Shown is part of a subset that was picked to be rich in hits.
Tgondii IFNg = T. gondii growth inhibition under IFN-gamma. 69,000 tested, 3.8% active. Toxoplasma gondii growth in IFN-gamma-treated host cells; hits give low values. activity change, negative = inhibition, % (concentration not given with the values); in the data active = activity change below about -70%, passing the limit was not always enough;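 also: host cells are HeLa cells infected with Toxoplasma gondii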
Large screens that a line does not name were inactive.

COc1ccc(CNC(=O)c2ccc(-c3nc(CN4CCc5ccccc54)c(C)o3)cc2)c(OC)c1	none
FC(F)(F)c1ccc(-c2nnc3ccc(N4CCCCC4)nn23)cc1	Tgondii IFNg -109
CCN1C(=O)N(Cc2cccc(OC)c2)C(=O)C12CCN(Cc1cc3ccccc3s1)CC2	Tgondii IFNg -90
COc1ccc(CNc2n[nH]c(=S)s2)cc1	none
CCCn1cc(CCNC(=O)c2cc3ccccc3[nH]2)c2cccnc21	Tgondii IFNg -83
CCOc1ccccc1CN(CC)C(=O)c1occc1C	none
COc1ccc(CN2CCC3(CC2)CC(c2cccnc2)CO3)cc1 (centres undefined)	none
CCn1c(CNC(=O)C2CCC2)nc2c1CN(C(=O)c1ccc(OC)cc1)CC2	none
OC(CCCN1CCC(O)(c2ccc(Cl)cc2)CC1)c1ccc(F)cc1 (centres undefined)	none
Cc1cc(Nc2ccc(S(N)(=O)=O)cc2)c2ccc(C(F)(F)F)cc2n1	none
Cn1c(C(=O)N2CCCC2)nc2c1CCN(S(C)(=O)=O)C2	none
CCc1ccc2nc(-c3ccc(F)cc3)nc(SCc3c(F)cccc3Cl)c2c1	none
O=S(=O)(Cc1noc(-c2cc(Cl)cc(Cl)c2)n1)c1ccc(Cl)cc1	Tgondii IFNg -87
CCOc1ccc(S(=O)(=O)N2CCC3(CC2)c2cccn2-c2ccc(C)cc2N3CC)cc1	Tgondii IFNg -92
COc1ccc(C(=O)c2sc3nc(C)cc(C(F)(F)F)c3c2N)cc1OC	none
Fc1cccc(CSc2nc(Nc3ccc4c(c3)OCO4)c3ccccc3n2)c1	none
CC(C)c1c(O)ccc2c1CCC1C(C)(C)CCC[C@]21C (some centres undefined)	none
CN(C)c1ncc2c(n1)[C@H]1CN(C(=O)c3ccccc3)C[C@@H]1S(=O)(=O)C2	none
CC1CCN(S(=O)(=O)c2ccc3c(c2)CCC(=O)N3CC(=O)Nc2ccccc2)CC1	none
O=C(Nc1ccc(F)cc1)N1C[C@@H]2N[C@H](C1)C2c1ccc(/C=C/c2ccccc2)cc1 (some centres undefined)	none
CC1(C)CC1(CNC(=O)CCC(=O)NC1CCCC1)c1ccccc1 (centres undefined)	none
CC(C)CNC(=O)c1nc2c(s1)CCN(C(=O)NCc1ccccc1)CC2	Tgondii IFNg -84
Cc1cccc(NS(=O)(=O)c2cc3c4c(c2)CCN4C(=O)CC3)c1	none
COc1ccc2c(c1)NC1(CCN(C(=O)NC34CC5CC(CC(C5)C3)C4)CC1)c1cccn1-2	none
CN(C)CCNC(=O)[C@H]1C[C@@H]2CN(C(=O)NC3CCCC3)C[C@H]1O2	none
CCS(=O)(=O)N1CCn2cc(CN(C)Cc3cccnc3)nc2C1	none
CCC(CC)C(=O)Nc1cc(Cl)ccc1OC	none
COC(=O)Nc1nc2ccc(C(=O)c3ccccc3C(=O)OC(C)C)cc2[nH]1	Tgondii IFNg -101
Cn1ncc2c3ccccc3n(CC(=O)NCc3cccnc3)c2c1=O	none
Cc1nc(-c2ccc(F)cc2)sc1CCNC(=O)c1cccc(C(F)(F)F)c1	Tgondii IFNg -74
COc1ccc(Cl)cc1NC(=O)N1CCc2c(nc(C)[nH]c2=O)C1	none
Cc1ccccc1C1(O)CCN(C(=O)c2cnn3ccn(C)c23)C1 (centres undefined)	none
O=C1CCc2cc(S(=O)(=O)Nc3cccc4c3CCCC4)cc3c2N1CC3	Tgondii IFNg -114
C#C[C@]1(O)CC[C@H]2[C@@H]3CCC4=CC(=O)CC[C@@H]4[C@H]3CC[C@@]21C	none
COc1cc(C(=O)Nc2ccc(N3CCCCC3)c(C(F)(F)F)c2)nc(OC)n1	Tgondii IFNg -82
CC(=O)Nc1ccc(OC(=O)c2ccccc2O)cc1	none
COc1ccccc1C(=O)Nc1cccc(-n2cnnc2)c1	none
CC[C@H](NCC(=O)Nc1ccccc1NC(C)=O)c1ccccc1	none
CCO[C@@H]1CCN(S(=O)(=O)N(C)C)[C@@H]2CCO[C@H]21	Tgondii IFNg -82
Cc1nnc(SCCCNC(=O)[C@@H]2C[C@@H](O)CN2)s1	none
COc1ccc(NC(=O)Nc2ccc(-c3nc(-c4ccccc4)co3)cc2)cc1OC	none
Cc1cnc2n1CCN(C)C21CCN(C(=O)c2ccco2)CC1	none
O=C(NCc1cccc(Cl)c1)c1c(O)c2cccnc2n(-c2cccc(F)c2)c1=O	none
CC(=O)N1CCO[C@H]2CCN(C(=O)c3snnc3C)C[C@H]21	none
Cc1ccc(S(=O)(=O)Nc2cncc(C(=O)Nc3ccccc3C)c2)c(C)c1	none
Cc1ccc(NC(=O)Cn2c(=O)cc(C(=O)N3CCc4ccccc4C3)c3ccccc32)cc1C	none
CC(C)NC(=O)N1Cc2nccn2CC(COc2cccnc2)C1 (centres undefined)	none
COc1ccc(-c2nc(C)c(CCNS(=O)(=O)c3ccc(Oc4ccccc4)cc3)s2)cc1	none
O=C(NCc1cccc(F)c1)Nc1ccc(-c2nc(-c3ccccc3)co2)cc1	none
COc1cccc(NC(=O)N2CCC3(CC2)Nc2cc(OC)ccc2-n2cccc23)c1	none
Cc1nc(-c2ccc(Cl)cc2)sc1CCNC(=O)COc1ccccc1F	none
COc1cc(C)c(C)cc1S(=O)(=O)NCCc1csc(-c2cccc(F)c2)n1	none
COc1cccc(C)c1C(=O)N1CCOC(c2ccc(Cl)c(Cl)c2)C1 (centres undefined)	Tgondii IFNg -77
COc1cccc(NC(=O)CN2C(=O)CCc3cc(S(=O)(=O)N4CCC(C)CC4)ccc32)c1	none
COc1cc(CCC(=O)N2CCC3(CC2)Nc2cc(F)ccc2-n2cccc23)cc(OC)c1OC	none
N#Cc1c(-c2ccccc2)cc(-c2ccccc2)nc1SCc1nnc(-c2ccccc2)o1	Tgondii IFNg -100.5
COc1ccc(C)cc1C(=O)NCC1CCN(Cc2cccnc2)C1 (centres undefined)	none
O=C(CNCc1ccc2c(c1)OCO2)Nc1cnccn1	none
O=C(Nc1ccc(OCc2ccccc2F)cc1)c1ccc(-n2cnnc2)cc1	none
Cc1ccc2c(c1)NC1(CCN(S(=O)(=O)c3ccc4ccccc4c3)CC1)c1cccn1-2	none
CN1CCn2c(-c3ccccc3)cnc2C12CCN(S(=O)(=O)c1ccccc1)CC2	Tgondii IFNg -108
Cc1cc(C)cc(Sc2ccc3nnc(-c4ccccc4)n3n2)c1	Tgondii IFNg -81.7
CSc1ccc(C(=O)C2CCCN(Cc3nc4ccccc4nc3C)C2)cc1 (centres undefined)	none
COc1cc(C(=O)N2CCc3c([nH]c4ccccc34)C2c2ccc(C)cc2)cc(OC)c1OC (centres undefined)	none
CCN1C(=O)CCc2cc(NC(=O)Cc3ccc(OC)cc3Cl)ccc21	none
C/C=C(/C)C(=O)O[C@H]1C(C)=C[C@]23C(=O)[C@@H](C=C(CO)[C@@H](O)[C@]12O)[C@H]1[C@@H](C[C@H]3C)C1(C)C	none
Cn1cc(C[C@H]2[C@H](N3CCOCC3)CCN2Cc2ccco2)cn1	none
Cc1ccc(CN2CCC3(CC2)CCN(c2cncnc2)C3=O)cc1	none
CC(=O)Nc1ccc(NC(=O)Cn2c(=O)ccc3cc(S(=O)(=O)N4CCC(C)CC4)ccc32)cc1	none
COC(=O)C1=C(C)NC(C)=C(C(=O)O[C@@H]2CCCN(Cc3ccccc3)C2)[C@@H]1c1cccc([N+](=O)[O-])c1	none
O=c1cc(CSc2nc3ccccc3o2)[nH]c2nc3ccccc3n12	Tgondii IFNg -97

Compound activity (PubChem)
